Arbovirus inh = blocks arbovirus infection | arbovirus infection cell-based antiviral screen | inhibition, % at 10 µM | 200,000 compounds, 0.37% hits | AID 1251; in the data active = inhibition above about 30%
WT yeast gro inh = growth inhibition of WT yeast, mitochondrial fusion screen; inhibition, % at 10 µM; mitochondrial fusion phenotypic screen, WT strain; 190,000 compounds, 2.1% hits; in the data active = inhibition above about 58%; tested in S. cerevisiae
PERK inh = blocks human PERK kinase | AID 1416 | Q9NZJ5 | 220,000 compounds, 0.17% hits | CHO PERK-DD fusion, SEAP luminescence translation reporter | inhibition, % at 5.6 µM;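 active = inhibition above the mean inhibition of all tested compounds plus 3 SD, set separately per screening campaign, cut at about 2.9% in these data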;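 also: PERK kinase domain activated by AP20187 dimerizer at 100 nM; 0% = DMSO with dimerizer and 100% = rapamycin at 8.4 µM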
Target sequence (Q9NZJ5 whole entry, looked up, the tested form may be a part): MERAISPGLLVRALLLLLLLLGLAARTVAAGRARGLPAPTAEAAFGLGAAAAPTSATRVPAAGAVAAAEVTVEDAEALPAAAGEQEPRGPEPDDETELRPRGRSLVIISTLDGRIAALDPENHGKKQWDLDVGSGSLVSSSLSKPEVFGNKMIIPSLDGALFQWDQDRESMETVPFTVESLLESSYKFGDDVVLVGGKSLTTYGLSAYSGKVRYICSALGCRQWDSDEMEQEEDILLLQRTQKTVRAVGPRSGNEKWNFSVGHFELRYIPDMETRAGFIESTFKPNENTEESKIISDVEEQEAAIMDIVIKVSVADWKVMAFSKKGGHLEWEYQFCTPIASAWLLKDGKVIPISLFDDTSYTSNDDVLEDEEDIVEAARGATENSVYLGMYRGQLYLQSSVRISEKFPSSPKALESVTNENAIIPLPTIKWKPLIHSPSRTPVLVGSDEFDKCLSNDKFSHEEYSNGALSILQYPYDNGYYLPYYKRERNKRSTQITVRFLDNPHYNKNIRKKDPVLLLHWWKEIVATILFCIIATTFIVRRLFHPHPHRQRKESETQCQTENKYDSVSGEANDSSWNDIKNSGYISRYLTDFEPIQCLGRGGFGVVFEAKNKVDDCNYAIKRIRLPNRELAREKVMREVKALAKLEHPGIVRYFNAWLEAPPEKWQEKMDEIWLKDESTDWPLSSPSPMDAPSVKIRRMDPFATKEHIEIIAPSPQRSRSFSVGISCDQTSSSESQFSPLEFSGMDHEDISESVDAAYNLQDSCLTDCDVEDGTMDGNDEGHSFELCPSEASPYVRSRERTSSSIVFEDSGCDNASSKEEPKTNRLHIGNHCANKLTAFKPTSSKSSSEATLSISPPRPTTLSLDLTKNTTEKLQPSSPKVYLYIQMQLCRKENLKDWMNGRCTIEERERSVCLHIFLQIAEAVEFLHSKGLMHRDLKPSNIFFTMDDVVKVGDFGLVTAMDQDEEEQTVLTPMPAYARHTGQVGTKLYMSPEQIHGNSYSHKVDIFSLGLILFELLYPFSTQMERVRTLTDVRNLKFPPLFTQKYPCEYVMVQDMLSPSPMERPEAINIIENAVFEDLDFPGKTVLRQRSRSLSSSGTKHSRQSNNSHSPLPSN
ROMK primary = modulates human ROMK potassium channel activity. Tet-inducible ROMK, thallium flux fluorescence; actives lie on both sides. 130,000 compounds, 2% hits. P48048. B-score at 10 µM;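 active = signal ratio slope over the read window, or its plate-corrected B-score, at least 3 SD from the plate mean, either direction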;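 also: B-score of the F/F0 ratio slope over 7 to 12 s after thallium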
ROMK hit retest = retested hit modulating human ROMK potassium channel; normalized thallium flux (F/F0 slope) at 10 µM; ROMK thallium flux, fluorescence ratio; hits give low values; shares compounds with ROMK primary; 3,000 compounds, 54% hits;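 active = Flux at 10 µM at least 3 SD below or above vehicle control mean in one or both replicates; inconclusive = no clear call, values can overlap the other calls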
* hit, by the source's call; ? = inconclusive; · = no result given. This is a sample that favours compounds with a hit; in the whole collection about 3.3% have one here.

SMILES | Arbovirus inh | WT yeast gro inh | PERK inh | ROMK primary | ROMK hit retest
COC(=O)c1[nH]c2cc(OC)ccc2c1NC(=O)CCN1CCSCC1 | -0.1 | -8.2 | 0.5 | · | ·
Cc1ccc(S(=O)(=O)N2CCCCC2)cc1NC(=O)COC(=O)Cc1cccc(C(F)(F)F)c1 | -1.2 | 5.8 | -0.4 | -4* | 0.0633*
O=C(c1cc(N2C(=O)C3C4CCC(C4)C3C2=O)ccc1Cl)N1CCN(c2ccc(F)cc2)CC1 (stereo not drawn) | 4.5 | 3.5 | 0.0 | -5.02* | 0.0607*
Nc1nn(-c2ccccc2)c(N)c1N=Nc1cccc(F)c1 | · | · | 0.7 | 3.36* | 0.0856
Cc1cc(/C=N/NC(=O)c2cccs2)c(C)n1-c1ccccc1 | -3.0 | 10.8 | -0.2 | 3.82* | 0.0814
C=CCc1cccc2cc(C(=O)NC(C)(C)C)c(=O)oc12 | -5.5 | -7.2 | 0.7 | 7.42* | 0.0718
O=C(CCc1ccccc1)NNC(=O)c1ccc(F)cc1 | -1.1 | 4.6 | -0.6 | 1.49 | ·
CSc1ccc(CN2CCN(Cc3ccc([N+](=O)[O-])cc3)CC2)cc1 | -11.4 | 35.6 | 0.6 | -3.86* | 0.0545*
COc1cccc(N(C(=O)CCl)C(C(=O)NCCc2ccccc2)c2cccs2)c1 (stereo not drawn) | -34.8 | 3.7 | -0.8 | -2.78 | ·
CC(C)(C)CC(=O)Nc1nn[nH]n1 | 8.7 | 14.6 | 0.6 | 1.21 | ·
COc1ccc(-c2cc(C(=O)Nc3cc(S(=O)(=O)N4CCOCC4)ccc3N3CCOCC3)c3ccccc3n2)cc1 | 3.5 | -2.5 | -0.2 | 1.77* | 0.0648*
O=C(c1cccc(C(F)(F)F)c1)N1CCC(O)(CS(=O)(=O)Cc2ccc(Cl)cc2)CC1 | 4.1 | -5.9 | -0.8 | · | 0.0747
COc1ccccc1/C=C/C=N/NC(=O)CC1C(=O)NN=C1C (stereo not drawn) | · | · | 1.8 | -11.3* | 0.0766
O=C(COC(=O)c1ccncc1)Nc1cc(Cl)ccc1Cl | 6.5 | 2.5 | -0.4 | -0.902 | ·
CCc1ccccc1NS(=O)(=O)c1ccc(SC)cc1 | -6.7 | -3.6 | 1.2 | -1.59* | 0.0655*
COc1cccc(N2CCN(c3c(C#N)c(C(F)(F)F)nn3C)CC2)c1 | 4.2 | 32.3 | -2.5 | -4.09* | 0.0596*
Cc1cc(/C=C2\SC(=S)NC2=O)c(C)n1-c1cccc(O)c1 | · | · | 1.8 | · | 0.0535*
S=C(Nc1ccccc1)N1N=C(c2cccs2)CC1c1cccs1 (stereo not drawn) | 1.3 | 11.0 | -0.1 | 0.00252 | ·
Cc1ccc(-c2ccc(/C=N/c3ncn[nH]3)o2)cc1Cl | 3.4 | -6.0 | 1.4 | 3.39* | 0.0871
COc1cc(/C=N/NC(=O)C(=O)/C=C2\NC(C)(C)Cc3ccccc32)ccc1O | · | · | -0.2 | 2.15* | 0.0827
Cc1cccc(NC(=O)C(C)OC(=O)c2ccccc2NS(=O)(=O)c2cc(C)c(C)c([N+](=O)[O-])c2)c1 (stereo not drawn) | 17.3 | 8.8 | 0.2 | -2.99* | 0.0613*
O=C1NC(=S)N/C1=C\C=C\c1ccccc1 | · | · | -0.5 | 0.119 | ·
COc1ccc(C(=O)CSc2[nH]c(=O)cc(C(F)(F)F)c2C#N)cc1 | · | · | 1.2 | · | 0.0684*
O=C(N/N=C/c1ccc(O)cc1)c1cc(C23CC4CC(CC(C4)C2)C3)[nH]n1 | · | · | 1.0 | · | 0.0724
Cc1ccc(C)c(-n2c3nc(=O)n(C)c(=O)c-3cc3ccccc32)c1 | · | · | -1.8 | 0.339 | ·
SMILES | Arbovirus inh | WT yeast gro inh | PERK inh | ROMK primary | ROMK hit retest
O=c1[nH]c(CSc2nc3ccccc3[nH]2)nc2c1cnn2-c1ccccc1 | 18.9 | -5.4 | -0.2 | -3.44* | 0.0529*
CCCC1(C(=O)OCC)NC(c2ccc(O)cc2)C2C(=O)N(c3ccc4c(c3)OCCO4)C(=O)C21 (stereo not drawn) | 6.8 | -5.9 | 0.2 | 1.17* | 0.0748
COc1ccc(N(C(=O)CCl)C(C(=O)NCCc2ccccc2)c2cccs2)cc1Cl (stereo not drawn) | -40.7 | 43.5 | -1.8 | -3.29* | 0.0626*
NC(=O)CSc1nnc(C2CC2)n1Cc1ccccc1 | -5.3 | -17.1 | 1.1 | · | ·
CCCCC(=O)Nc1ccc(C(=O)Nc2ccc(OC)cc2[N+](=O)[O-])cc1 | -3.4 | 9.0 | 0.6 | · | 0.0348*
COC(=O)c1ccsc1NC(=O)c1ccccc1 | 13.8 | -49.8 | 0.9 | -0.641 | ·
CC1=NOC(=O)/C1=C/c1ccc(O)cc1 | -1.8 | 0.4 | 0.8 | -3.71* | 0.0476*
Cn1c(SCc2ccc([N+](=O)[O-])cc2)nc2c(c1=O)SCC2 | 0.9 | -4.1 | 0.2 | 0.819 | ·
Cc1cc2nc(-c3ccc(SCC(=O)Nc4ccc(S(=O)(=O)NC5CC5)cc4)nc3)[nH]c2cc1C | -26.4 | 11.2 | -0.1 | · | ·
C/C=C/c1ccc(OCC(=O)OCc2csc(Nc3ccc(C)cc3)n2)c(OC)c1 | -0.3 | 56.0 | 0.8 | -2.61* | 0.0648*
Cc1nnc(NC(=O)CCC(=O)N2CCN(CCOc3cccc4ccccc34)CC2)s1 | · | · | -0.3 | · | ·
CCCOC(=O)c1ccc(NC(=O)c2ccccc2OC)cc1 | -3.3 | 24.1 | 0.0 | 0.24 | ·
COc1cccc(/C=C2\SC(=S)N(N3C(=O)CCCC3=O)C2=O)c1 | -1.5 | -11.9 | 2.3 | -2.68* | 0.0489*
COC(=O)Cc1ccc2sc(-c3ccccc3)nc2c1 | -4.7 | 39.5 | 0.3 | -0.709 | ·
CCN(CC)CCN1C(=O)C(O)=C(C(=O)c2cc3cccc(OC)c3o2)C1c1cccs1 (stereo not drawn) | · | · | 0.3 | · | ·
C/C(CCC(C)C)=N\Nc1cc(C)c2ccccc2n1 | -7.0 | 11.3 | 0.4 | -0.123 | ·
COC(=O)c1cc(NC(=O)Nc2ccccc2OC)cc(C(=O)OC)c1 | 5.4 | 10.1 | -1.8 | 0.43 | ·
C/C(=N/NC(=O)CNC(=O)C(c1ccccc1)c1ccccc1)c1ccco1 | · | · | 2.0 | -0.755 | ·
CN(C)S(=O)(=O)c1cc(NC(=O)COC(=O)c2ccc3c(c2)OCO3)ccc1Cl | 4.4 | -14.7 | 1.0 | · | ·
N=c1n(Cc2ccccc2)c2ccccc2n1Cc1ccccc1 | -1.7 | 11.0 | -1.4 | -3.58* | ?
CC(Nc1cc(N2CCNCC2)ccc1[N+](=O)[O-])c1ccccc1 (stereo not drawn) | -34.8 | 19.5 | -1.4 | -3.24* | 0.0527*
CC(=O)OCC1CCCC2=C(C)C(=O)CCC21COC(C)=O (stereo not drawn) | 4.5 | -4.1 | 1.0 | 0.779 | ·
CC(C)NC(=S)Nc1c(N)[nH]c(=O)[nH]c1=O | · | · | 1.6 | · | ·
COc1ccc(-c2nnc(NC(=O)C3=COCCO3)o2)cc1 | 3.6 | 20.6 | 0.6 | 0.0664 | ·
CCCC(NC(=O)c1c(C)noc1C)C12CC3CC(CC(C3)C1)C2 (stereo not drawn) | 0.7 | 14.9 | 0.7 | · | ·
CCOC(=O)c1c(C)oc2c1c(C=NCc1ccccn1)c(O)c1ccccc12 | -9.4 | 5.1 | -0.8 | · | 0.0638*
Cc1ccc2c(c1)N(C(=O)NC1CCCCC1)C(C)(C)CC2C (stereo not drawn) | -2.7 | 0.5 | 1.6 | -0.365 | ·
CCOC(=O)C(=NC(C)CC)NNc1cccc(C(F)(F)F)c1 (stereo not drawn) | -20.8 | 50.9 | 0.1 | 1.04 | ·

Screening data deposited in PubChem by several laboratories.
